From PubChem BioAssay
Activity calls are given as the source filed them.

Key:
Albumin (Bos taurus) = Albumin (Bos taurus) (UniProt P02769); assay: compounds binding labelled BSA control protein – biochemical, small-molecule microarray, Alexa647 label, 635/667 nm fluorescence, artefact control for SMM control protein annotation, profiling panel (AID 1118); conditions: BSA-A647 binding, fluorescence 635 nm, higher = more signal;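 note: score merges 667 nm emission intensity and signal-to-noise per printed compound spot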
[1] = probe aXIP binding to arrayed compounds – biochemical, NeuroSMM set, 635/667 nm fluorescence, primary screen (AID 1119); conditions: small-molecule microarray, higher = more signal, called active from +8 up or from −8 down;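 note: probe is the protein aXip251-270 applied at 1 µg/mL to compound-printed slides; binding of probe to printed compounds measured as 667 nm fluorescence plus signal to noise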
[2] = probe aNOTCH3 binding on compound microarray – biochemical, small-molecule microarray, 635/667 nm fluorescence, primary screen (AID 1120); conditions: higher = more signal;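 note: probe is a biotin-tagged antibody raised against NOTCH3 rather than NOTCH3 protein; score merges spot fluorescence near 667 nm with spot signal to noise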
[3] = probe aNOTCH2 binding on compound microarray – biochemical, small-molecule microarray, 635/667 nm fluorescence, primary screen (AID 1121); conditions: higher = more signal;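 note: score merges feature fluorescence read at 667 nm with its signal to noise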
[4] = biological target: Carbonic anhydrase 2 (Homo sapiens) (UniProt P00918); assay: compounds binding carbonic anhydrase 2 – biochemical, small-molecule microarray, Alexa647-labelled CAII, profiling panel (AID 1122); conditions: CAII-A647 binding fluorescence, higher = more signal
[5] = COS7 lysate on small-molecule microarray, probe aHis, 635 nm (AID 1123); conditions: COS7 cell lysate, fluorescence, higher = more signal;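 note: z-score combines 667nm fluorescence intensity with signal-to-noise per printed compound spot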
[6] = probe aLAP1 signal on lysate-treated microarray – cell lysate, small-molecule microarray, COS7 lysate, primary screen (AID 1124); conditions: probe aLAP1, fluorescence, higher = more signal;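 note: lysate comes from COS7 cells expressing LAP1 and is applied at 0.3 µg/mL; score merges spot fluorescence near 667 nm with signal-to-noise over triplicate slides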
Sam68 (KHDRBS1) = assay: compounds binding KHDRBS1 protein – biochemical, small-molecule microarray, 635 nm fluorescence, primary screen (AID 1125); conditions: higher = more signal;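 note: score merges 667 nm channel intensity with signal to noise over triplicate slides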
[7] = system: Chordin-like protein 2 (CHRDL2); assay: compounds binding chordin-like 2 – biochemical, small-molecule microarray, 635 nm fluorescence, primary screen (AID 1126); conditions: fluorescence 635 nm, higher = more signal;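 note: printed compound slides probed with Chrdl2 protein at 4 µg/mL for 1 h at 4 C; score merges 667 nm emission intensity with signal to noise over three replicate slides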
[8] = biological target: Concanavalin-A (Canavalia ensiformis) (UniProt P02866); assay: compounds binding concanavalin A lectin – biochemical, small-molecule microarray, Alexa647 label, 635 nm, artefact control for SMM control protein annotation, primary screen (AID 1127); conditions: ConA-A647 binding fluorescence, higher = more signal;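 note: z combines 667 nm emission intensity with signal-to-noise across three replicate slides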
Chain of Concanavalin-A (Canavalia ensiformis) (P02866 whole entry, looked up): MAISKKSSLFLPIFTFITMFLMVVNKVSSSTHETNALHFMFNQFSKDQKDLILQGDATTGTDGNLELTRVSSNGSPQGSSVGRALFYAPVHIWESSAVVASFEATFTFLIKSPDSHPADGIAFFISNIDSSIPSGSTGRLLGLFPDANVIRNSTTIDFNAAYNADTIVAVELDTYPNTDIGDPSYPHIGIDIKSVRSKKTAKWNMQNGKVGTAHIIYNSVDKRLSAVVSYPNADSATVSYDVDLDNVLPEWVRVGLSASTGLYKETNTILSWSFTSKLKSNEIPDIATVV

Chain of Albumin (Bos taurus) (P02769 whole entry, looked up): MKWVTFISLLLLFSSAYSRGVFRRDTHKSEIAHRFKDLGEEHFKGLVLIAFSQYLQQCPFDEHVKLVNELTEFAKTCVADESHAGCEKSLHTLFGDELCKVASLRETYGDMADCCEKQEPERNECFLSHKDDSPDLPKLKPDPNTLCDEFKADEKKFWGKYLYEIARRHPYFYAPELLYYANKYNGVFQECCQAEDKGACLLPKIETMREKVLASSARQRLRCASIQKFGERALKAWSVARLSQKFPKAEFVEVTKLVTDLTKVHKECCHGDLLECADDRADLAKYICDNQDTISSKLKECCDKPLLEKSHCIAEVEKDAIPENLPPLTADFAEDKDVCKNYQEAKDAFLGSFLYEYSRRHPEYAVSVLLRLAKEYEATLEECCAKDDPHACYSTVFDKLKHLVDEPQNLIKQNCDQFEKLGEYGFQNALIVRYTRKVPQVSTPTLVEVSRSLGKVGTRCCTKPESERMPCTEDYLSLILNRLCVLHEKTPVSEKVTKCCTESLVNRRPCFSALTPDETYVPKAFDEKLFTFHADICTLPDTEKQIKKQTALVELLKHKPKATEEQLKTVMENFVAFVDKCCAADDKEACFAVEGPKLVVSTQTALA

SMILES | composite z-score (Albumin (Bos taurus)) | composite Z-score [1] | composite z-score [2] | composite z-score [3] | composite z-score [4] | composite z-score [5] | composite z-score [6] | composite z-score (Sam68 (KHDRBS1)) | composite z-score [7] | composite z-score [8]
CN(C)CCCCNC(=O)[C@H]1C[C@H]2C(=O)N[C@@H](CCCCN(C)C)C(=O)N2[C@H]1c1cccc(OCCO)c1 | 0.418 | -1 (inactive) | 0.0691 | -0.237 | 0.18 | 2.21 | 0.518 | 1.31 | 1.39 | 1.14
[N-]=[N+]=NCc1ccccc1C[C@@]1(C(N)=O)N=C(c2ccc(OCCCO)cc2)O[C@@H]1c1ccccc1CN=[N+]=[N-] | 0.757 | 1.22 (inactive) | 0.105 | -0.0386 | 0.549 | 1.5 | 0.383 | 1.29 | -0.464 | 0.792
NC(=O)NCC#Cc1ccc2c(c1)[C@]1(C(=O)N2)[C@H](C(=O)O)[C@H]2C(=O)O[C@H](c3ccccc3)[C@H](c3ccccc3)N2[C@@H]1c1ccccc1OCCO | 0.501 | 0.434 (inactive) | 0.199 | 0.0505 | 0.372 | 0.329 | -0.0878 | 0.685 | 0.915 | 1.11
C=CCN1C(=O)[C@@]2(O[C@@H](CCn3cc([C@H](O)c4ccccc4)nn3)[C@H]([Si](C)(C)c3ccc(OC)cc3)[C@H]2C)c2ccccc21 | 0.205 | 0.363 (inactive) | 0.221 | -0.151 | 0.499 | 0.422 | 0.572 | 1.08 | 0.333 | 1.01
CC=CC(O)C1C=CC2C(=O)N(C)C(=O)C2N1Nc1ccc([N+](=O)[O-])cc1[N+](=O)[O-] (stereo not given) | 0.9 | 0.236 (inactive) | -0.0932 | -0.0351 | 0.834 | 1.08 | 0.146 | -0.52 | 0.001 | 0.458
CN(C)CCCCNC(=O)[C@H]1C[C@H]2C(=O)N3CCC[C@H]3C(=O)N2[C@H]1c1ccc(O)cc1 | -0.813 | 0.11 (inactive) | -0.738 | -0.5 | 0.666 | 1.44 | -0.642 | -1.11 | 0.0994 | -0.397
CCOC(=O)[C@H]1C/C=C/C[C@H](C(=O)OCC)C(=O)O[C@H]2[C@@H](OC)O[C@H](CO)[C@@H](OC(=O)Nc3ccc(OC)cc3)[C@@H]2OC1=O | 0.441 | 0.937 (inactive) | 0.292 | 0.0196 | 0.475 | 0.984 | 1.16 | 1.32 | 0.37 | 0.92
COc1ccc([Si](C)(C)[C@H]2[C@H](CC(=O)N3Cc4ccccc4C[C@H]3CO)O[C@@]3(C(=O)N(Cc4cccc(N5CCCCC5=O)c4)c4ccccc43)[C@@H]2C)cc1 | 0.26 | 0.424 (inactive) | -0.0044 | -0.14 | 0.498 | 0.951 | 0.0263 | 0.724 | 1.19 | 1.05
COc1ccc(NC(=O)O[C@H]2[C@H](OC(=O)Nc3ccc4c(c3)OCO4)[C@@H](OC(=O)Nc3ccc4c(c3)OCO4)[C@@H](OC)O[C@@H]2CO)cc1 | 0.837 | 0.622 (inactive) | 0.121 | -0.0116 | 0.442 | 2.71 | 0.714 | 1.29 | 0.143 | 1.11
COCCCNC(=O)[C@@]1(Sc2ccc(C)cc2)CC(=O)N(C2Cc3ccccc3C2)[C@@H]1c1ccc(CO)cc1I | -1.09 | -0.298 (inactive) | -0.146 | -0.102 | 0.871 | -0.152 | 0.297 | -0.52 | -0.555 | -1.61
CCOC(=O)C1=C[C@@H](c2ccccc2)N(S(=O)(=O)c2ccc(C)cc2)[C@H]1c1cccc(Cl)c1 | 0.895 | -0.101 (inactive) | 0.224 | 0.152 | 0.703 | -0.102 | 0.882 | 1.31 | -0.599 | 1.11
C=CCOC(=O)[C@H]1[C@@H]2C(=O)O[C@@H](c3ccccc3)[C@@H](c3ccccc3)N2[C@@H](c2ccc(OCCOC(=O)[C@H]3C[C@H]4C(=O)N[C@@H](CCCC[N+](C)(C)C)C(=O)N4[C@H]3c3cccc(OCCO)c3)cc2)[C@]12C(=O)Nc1ccc(I)cc12 | -0.0737 | 0.197 (inactive) | -0.208 | -0.161 | 0.108 | 0.365 | 0.072 | 0.489 | 0.578 | 1.13
COC(=O)[C@@]1(Cc2ccc(F)cc2)[C@H]2c3cc(C(=O)N4CCCC4)n(CCc4c[nH]c5ccc(OC)cc45)c3C[C@H]2CN1C(=O)c1ccccc1 | 0.871 | 0.298 (inactive) | 1.43 | 0.849 | 0.313 | 2.33 | -0.143 | 0.929 | -0.0865 | 1.09
CC(C)C(CO)N1C(=O)[C@]2(C)C3C(=O)OCCC/C=C\[C@H]3OC23C=CCN(c2ccc(Cl)cc2)C(=O)[C@@H]13 (stereo not given in full) | -0.187 | -0.132 (inactive) | -0.157 | -0.164 | 0.853 | 3.39 | 0.32 | 0.36 | -0.883 | -0.522
COc1cc(CO)cc(I)c1O[C@H]1C=C(C(=O)NCCO)C[C@@H](NCc2ccccc2F)[C@@H]1O | 0.162 | 0.235 (inactive) | 0.0979 | -0.179 | 0.218 | 0.558 | 0.303 | 1.02 | 0.486 | 0.746
CCOC(=O)[C@@H]1[C@@H]2C(=O)N(CC)C(=O)[C@@H]2C[C@@H]1Sc1ccccc1 | 0.663 | -0.889 (inactive) | 0.191 | -0.0297 | 0.36 | 1.84 | 0.68 | 1.25 | -0.235 | 0.563
COc1ccc(CCNC(=O)[C@@]2(Sc3ccc(C)cc3)CC(=O)N(Cc3cc(C(F)(F)F)cc(C(F)(F)F)c3)[C@@H]2c2ccc(CO)cc2I)cc1 | 0.259 | 1.4 (inactive) | -0.193 | -0.106 | 0.684 | 1.54 | 0.227 | 0.677 | -0.596 | 0.759

SMILES | composite z-score (Albumin (Bos taurus)) | composite Z-score [1] | composite z-score [2] | composite z-score [3] | composite z-score [4] | composite z-score [5] | composite z-score [6] | composite z-score (Sam68 (KHDRBS1)) | composite z-score [7] | composite z-score [8]
C=CCN1Cc2ccccc2C[C@@]2(N=C(c3ccc(OCCCO)cc3)O[C@H]2c2ccccc2)C1=O | 0.247 | 0.667 (inactive) | 0.106 | -0.0148 | 0.577 | 3.06 | 0.326 | 1.3 | 0.185 | 1.14
COc1ccc(C(O)C2C=CC3C(=O)N(C)C(=O)C3N2N2CCCCC2)cc1 (stereo not given) | 0.999 | 0.0811 (inactive) | 0.272 | 0.233 | 0.761 | 2.14 | 0.986 | 1.1 | 0.248 | 1.11
COc1ccc(C(O)C2C=CC3C(=O)N(Cc4ccccc4)C(=O)C3N2n2cnnc2)c2ccccc12 (stereo not given) | 0.626 | 0.624 (inactive) | -0.0238 | -0.125 | 0.783 | 1.65 | 0.686 | 1.01 | -2.13 | 0.388
CN(C)CCCNC(=O)[C@@H]1c2ccccc2C(=O)N(CC23CC4CC(CC(C4)C2)C3)[C@H]1c1ccc(CO)cc1 | 0.821 | 2.01 (inactive) | -0.001 | -0.0984 | 0.344 | 2.62 | 2.1 | 1.3 | 0.452 | 1.18
NC(=O)N1C(=O)C2C(C1=O)C1C=C(CCCO)C2C(c2cccs2)N1Cc1cc2c(cc1Br)OCO2 (stereo not given) | 0.429 | -0.483 (inactive) | -0.0328 | -0.12 | 0.757 | 1.04 | -0.0752 | 0.234 | -0.663 | 0.827
NC(N)=NCc1cn(CCc2c[nH]c3ccccc23)nn1 | 0.566 | 0.354 (inactive) | -0.0647 | -0.12 | 0.633 | 0.421 | 0.262 | 0.714 | 0.866 | 0.948
C=CCN1C(=O)[C@]2(CC=C)N=C(c3ccc(OCCCO)cc3)O[C@@H]2c2ccccc21 | 0.93 | 1.66 (inactive) | 0.193 | -0.0648 | 0.675 | 1.35 | 0.053 | 1.33 | 0.689 | 1.14
[N-]=[N+]=Nc1ccccc1C[C@]1(C(=O)NCc2ccccc2)N=C(c2ccc(OCCCO)cc2)O[C@H]1c1ccccc1 | 0.989 | 0.0068 (inactive) | 0.285 | 0.0443 | 0.714 | 2.93 | 0.373 | 1.29 | -0.755 | 1.07
C=CCNC(=O)[C@@H]1[C@H]2C(=O)O[C@H](c3ccccc3)[C@H](c3ccccc3)N2[C@H](c2ccc(OCCO)cc2)[C@@]12C(=O)N(C(=O)OCCOC)c1ccc(C#CC3=CCCCC3)cc12 | 0.498 | 0.223 (inactive) | 0.144 | -0.0832 | 0.621 | 0.634 | 0.923 | 1.3 | 0.606 | 1.15
O=C1C[C@]2(c3ccc([N+](=O)[O-])cc3)C(=O)N(Cc3ccccc3)c3cc(CO)ccc3[C@H]2N1CC12CC3CC(CC(C3)C1)C2 | -0.729 | -0.767 (inactive) | -0.356 | -0.207 | -0.406 | 0.284 | 1.66 | -1.26 | -1.27 | -1.73
CN1C(=O)C2C=CC(C(O)Cc3ccccc3)N(N(c3ccccc3)c3ccccc3)C2C1=O (stereo not given) | 0.829 | 0.895 (inactive) | 0.116 | -0.0086 | 0.613 | 1.02 | 0.521 | 0.805 | -0.897 | 0.325
C=CCN1C(=O)[C@@]2(O[C@@H](CCO)[C@H]([Si](C)(C)c3ccc(OC)cc3)[C@H]2C)c2cc(N3C(=O)c4ccccc4Oc4ccccc43)ccc21 | 0.593 | 0.0553 (inactive) | -0.145 | -0.133 | 0.307 | 1.15 | 0.478 | 0.522 | -0.0806 | 0.854
[N-]=[N+]=Nc1ccccc1C[C@@]1(C(=O)O)N=C(c2ccc(OCCCO)cc2)O[C@@H]1c1ccccc1 | 0.952 | 0.77 (inactive) | 0.0208 | -0.0895 | 0.799 | 2.76 | 0.45 | 1.03 | -0.777 | 1.15
CC=CC(O)C1C=CC2C(=O)N(c3ccccc3)C(=O)C2N1Nc1ccc([N+](=O)[O-])cc1 (stereo not given) | 0.0015 | -0.127 (inactive) | -0.0044 | -0.123 | 0.661 | 0.657 | 0.865 | 0.729 | 0.414 | 0.217
CC(C)C[C@@H]1NC(=O)[C@H]2C[C@@H](C(=O)NCCCCCC[N+](C)(C)C)[C@@H](c3cccc(OCCO)c3)N2C1=O | 0.107 | 0.831 (inactive) | -0.0967 | -0.169 | 0.377 | 1.02 | 0.384 | 0.374 | 0.964 | 0.869
C[C@H]1ON(c2ccc(C(=O)OC(C)(C)C)cc2)[C@@H](c2ccc(O)cc2)[C@@H]1C(=O)N1C(=O)OC[C@@H]1c1ccccc1 | 0.393 | -0.281 (inactive) | 0.0218 | -0.126 | 0.454 | 0.741 | 0.295 | 1.32 | 0.456 | 0.768
